Measured values taken from paper PMC4336329 (PLoS ONE, 2015).
In all, about 310,000 compounds went through this assay and about 14,000 (4.5%) showed an effect of 50% or more. Effects have a minus sign here. Shown is part of a subset that was picked to be rich in strong results.

Molecular target: human ether-à-go-go-related gene (hERG) potassium channel (human, UniProt Q12809)
Assay: primary screen, population patch clamp on CHO cells stably expressing hERG; higher = less effect of the substance
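Note: peak tail current of the secondary pulse compared with the same well before compound.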

Chain of human ether-à-go-go-related gene (hERG) potassium channel (Q12809 whole entry, looked up): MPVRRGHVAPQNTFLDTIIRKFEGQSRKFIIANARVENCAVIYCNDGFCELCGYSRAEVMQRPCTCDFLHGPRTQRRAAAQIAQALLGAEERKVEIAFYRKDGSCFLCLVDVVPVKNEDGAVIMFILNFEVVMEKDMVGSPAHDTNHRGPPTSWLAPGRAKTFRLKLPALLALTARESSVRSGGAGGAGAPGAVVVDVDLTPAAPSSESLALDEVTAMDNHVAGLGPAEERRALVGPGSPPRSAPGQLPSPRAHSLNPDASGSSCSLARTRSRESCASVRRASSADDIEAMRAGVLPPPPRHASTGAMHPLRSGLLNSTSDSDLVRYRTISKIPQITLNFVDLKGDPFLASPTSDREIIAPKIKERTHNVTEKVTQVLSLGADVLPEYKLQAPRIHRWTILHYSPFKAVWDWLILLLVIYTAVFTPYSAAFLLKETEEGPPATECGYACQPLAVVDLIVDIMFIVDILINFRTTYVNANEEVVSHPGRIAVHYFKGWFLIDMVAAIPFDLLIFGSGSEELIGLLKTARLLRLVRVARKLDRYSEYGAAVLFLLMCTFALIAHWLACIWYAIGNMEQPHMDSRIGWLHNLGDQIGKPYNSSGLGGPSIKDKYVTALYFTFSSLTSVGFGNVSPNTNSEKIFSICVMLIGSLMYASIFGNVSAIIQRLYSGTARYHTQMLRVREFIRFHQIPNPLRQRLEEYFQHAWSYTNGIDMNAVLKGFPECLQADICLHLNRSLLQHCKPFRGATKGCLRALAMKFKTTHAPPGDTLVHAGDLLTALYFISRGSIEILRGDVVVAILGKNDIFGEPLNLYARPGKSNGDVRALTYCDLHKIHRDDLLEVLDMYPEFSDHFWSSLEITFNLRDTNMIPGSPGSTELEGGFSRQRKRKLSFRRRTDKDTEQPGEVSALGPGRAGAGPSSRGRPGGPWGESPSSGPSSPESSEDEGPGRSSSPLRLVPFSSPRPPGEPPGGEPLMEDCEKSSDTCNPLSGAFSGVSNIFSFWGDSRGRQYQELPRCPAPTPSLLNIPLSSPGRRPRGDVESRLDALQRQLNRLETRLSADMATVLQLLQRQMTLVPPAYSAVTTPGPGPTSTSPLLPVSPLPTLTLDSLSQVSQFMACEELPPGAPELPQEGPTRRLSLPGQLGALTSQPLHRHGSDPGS

SMILES	hERG current change (%, negative = inhibition) at 10uM [%]
CCC(=O)N1CCc2cc(S(=O)(=O)CCC(=O)NC3CCCCC3)ccc21	5.33
COc1ccc(Cn2c(C)nnc2-c2cnn(C)c2N)cc1	14.8
CC(C)CC(=O)Nc1c(C(=O)N2CCN(Cc3ccccc3)CC2)oc2ccccc12	-20.9
Br.CCn1c(=N)n(CC(=O)c2ccco2)c2ccccc21	-3.75
CCOC(=O)N1CCN(C(=O)Cn2ncc3c2-c2ccccc2OC3)CC1	-3.57
CCS(=O)(=O)N1CCC(C(=O)NCc2cccnc2)CC1	-11.7
Cc1cccc(S(=O)(=O)N2CCC(CO)(Cc3ccccc3)CC2)c1	-2.74
CCCn1c2c(c(O)c(C(=O)NCc3ccccc3)c1=O)CCCC2	17
COC(=O)N/N=C/c1c[nH]c2ccccc12	14.5
CCCn1c(=O)c(C(=O)Nc2ccccc2C(=O)OC)c(O)c2ccccc21	5.91
CC(=O)OC1N=C(c2ccc(Cl)cc2)c2cc(Br)ccc2NC1=O (stereo not shown)	-55
OCCC1CN(Cc2nc3ccc(F)cc3[nH]2)CCN1C1CCCC1 (stereo not shown)	-15.9
Cc1nn(-c2ccccc2)c(C)c1NC(=O)COc1ccc(C#N)cc1	-36.9
O=C(C1=C[C@H](c2ccc(C(F)(F)F)cc2)C[C@H](OCCCCO)O1)N1CCN(Cc2ccc3c(c2)OCO3)CC1	-44.1
Cc1ccccc1CCNC(=O)C1CCCN(c2cnccn2)C1 (stereo not shown)	-0.76
CCN(CC)c1ccc(CNc2ccc3c(c2)ncn3C(C)(C)C)cc1	1.91
CCOC(=O)N1CCN(Cc2cccs2)CC1	24.3
Cc1ccc(C(=O)N/C(=C\c2cccc([N+](=O)[O-])c2)C(=O)NCc2ccncc2)cc1	-73.3
Cc1ccc(C(=O)NC(C)c2ccc(-n3ccnc3)cc2)o1 (stereo not shown)	-37.4
CC1(C)CC(=O)C2=C(C1)N(CCN1CCOCC1)C1=C(C(=O)CC(C)(C)C1)C2c1ccc(Cl)cc1	-34.1
CC(C)CC(=O)N1CCN(Cc2cccc(Cl)c2)CC1	7.42
COc1ccc(CNS(=O)(=O)CCNC(=O)c2ccccc2)cc1	-4.36
COc1cc([C@@H]2C[C@H]3CN(c4ccccc4)C(=O)[C@]34CCCN24)cc(OC)c1OC	-32
COc1ccc(-n2cc(-c3ccccc3)c3c(NN4CCOCC4)ncnc32)cc1	-40.6

SMILES	hERG current change (%, negative = inhibition) at 10uM [%]
COc1cc2c(cc1OC)CN(c1nc(CN3CCOCC3)nc3sc4c(c13)CCCC4)CC2	-73.6
O=C(C1CCCCC1)N1CCCc2ccccc21	-5.03
OCCSc1nc(-c2ccccc2)nc2c1CCC2	-12
CCOC(=O)C1SC2(C(F)(F)C(F)F)CC1(O)c1c(c(OC)c3occc3c1OC)O2 (stereo not shown)	-3.47
CCOc1ccc(CN2CCN(S(=O)(=O)c3ccc(NC(C)=O)cc3)CC2)cc1.O=C(O)C(=O)O	-50.4
OC(COc1ccccc1)CN1CCCC1 (stereo not shown)	14.5
Cc1cc(C(=O)Nc2nc3ccc(Cl)cc3s2)nn1C	5.89
CCN(C(=O)CSc1nc2cc(Cl)ccc2c(=O)n1CC(C)C)C1CCS(=O)(=O)C1 (stereo not shown)	2.51
O=C(NCc1cccc(Cl)c1)c1cccc(S(=O)(=O)N2CCCCC2)c1	7.08
CCN(CC(=O)NCc1cccs1)C(=O)c1ccc(S(=O)(=O)N(CC)c2ccccc2)cc1	-61.4
O=C(NCCc1ccccc1)c1cccc(S(=O)(=O)N2CCCCC2)c1	5.18
O=C(O)c1c2c(nc3ccc(Cl)cc13)CCC2	4.39
Cc1cc(NC(=O)C2CCCN2C(=O)Nc2cccc(Cl)c2)ccc1-n1cnnn1 (stereo not shown)	-48.3
Cc1ccc(C(CNC(=O)C(=O)Nc2ccc3c(c2)OCCO3)N2CCN(C)CC2)cc1 (stereo not shown)	-55.5
O=C(c1ccc2c(c1)OCO2)C1CCCN(Cc2cc(F)ccc2-n2cccn2)C1 (stereo not shown)	-74.9
COc1ccc(CNC(=O)C2CC(=O)N(C3CCCCC3)C2)cc1 (stereo not shown)	13.7
CCOC(=O)C1(CCOC)CCN(Cc2ccc(C3CCCCO3)s2)CC1 (stereo not shown)	-21.4
O=C(NCc1ccc(F)cc1)C1CCN(c2cnccn2)CC1	-64.9
Cc1sc2c(c1C)c(=O)n(-c1ccc(Cl)cc1)c(=O)n2Cc1cc(=O)n2ccccc2n1	-36.4
O=C(Cn1[nH]c(=O)c2ccccc2c1=O)N1CC=C(c2ccccc2)CC1	-4.76
O=CN1CCN(C(C(=O)NC2CCCC2)c2ccc(Cl)cc2)CC1 (stereo not shown)	-14.8
CSc1nnc(SCC(=O)N(C)c2c(N)n(Cc3ccccc3)c(=O)[nH]c2=O)s1	5.79
O=C(NCCCN1CCC(Cc2ccccc2)CC1)C1CCC(=O)N1C1CCCC1 (stereo not shown)	6.52
OC(CN1CCN(c2ccc(C(F)(F)F)cn2)CC1)c1ccccc1 (stereo not shown)	-26.5

SMILES	hERG current change (%, negative = inhibition) at 10uM [%]
Cc1cc(C(=O)N/N=C/c2ccco2)c2ccccc2n1	1.37
O=C(CN(c1ccc(F)cc1)S(=O)(=O)c1ccc2c(c1)OCCO2)Nc1ccc2c(c1)OCO2	14.4
CCCCOCCCNC(=O)c1c(-c2ccccc2)noc1C	3.4
COc1ccc(C(=O)N/C(=C\c2cc(OC)c(OC)cc2[N+](=O)[O-])C(=O)NCCO)cc1	17.3
CCOC(=O)C1CCN(C(=O)C2CCN(c3nc4ccc(OC)cc4s3)CC2)CC1	-67.6
CC(C)CCN1C(=O)c2ccc(C(=O)NCC3CCCO3)cc2C1=O (stereo not shown)	-8.48
Cc1nn(CC2CCCCC2)c(N)c1-c1ccccc1	-12.2
CN1CCCC(CC2c3ccccc3Sc3ccccc32)C1.Cl.O (stereo not shown)	-52.9
Cc1ccc(Cn2ccc(NC(=O)c3cc(CC(C)C)on3)n2)cc1	-8.08
O=C(N/C=C\c1ccccc1)NCc1ccc(Cl)cc1	1.95
COc1cc2c(c(OC)c1OC)-c1c(cc3c(c1OC)OCO3)[C@@H](OC(C)=O)[C@H](C)[C@H](C)C2	-66.8
Cc1cc(O)c(C=O)c2c1C(=O)Oc1c(CO)c(O)c3c(c1O2)C(O)OC3=O (stereo not shown)	0.355
COc1ccccc1CNC(=O)C(=O)c1cn(CC(=O)N2CCCC2)c2ccccc12	15.1
CCOC(C(=O)OCCCN(CC)CC)(c1ccccc1)c1ccccc1.Cl	-11.5
Cn1c(CCNC(=O)c2cccs2)nnc1SCC(=O)Nc1nc(-c2ccccc2)cs1	-7.06
Nc1nc(SCC(=O)NCc2ccco2)[nH]c(=O)c1-c1ccccc1	22.3
COc1ccccc1-[n+]1c(C)cc(/C=C2\Sc3ccccc3N2C)cc1C.[I-]	-69.6
COc1ccc(OC)c(CCNC(=O)CCc2nnc3ccc(N4CCOCC4)nn23)c1	16.1
COc1ccc(N(CC(=O)Nc2ccccc2C(=O)N2CCCC2)S(C)(=O)=O)cc1	27.7
CC1CN(CCc2ccccc2)c2nc3c(c(=O)n(CC(N)=O)c(=O)n3C)n2C1 (stereo not shown)	2.53
C=C[C@@H]1C2=CCOC(=O)C2=CO[C@H]1O[C@@H]1O[C@H](CO)[C@@H](O)[C@H](O)[C@H]1O	20.1
O=C1COc2ccc(-c3n[nH]c(=O)c4ccccc34)cc2N1	-2.91
CC(C)Nc1nc(-c2ccccc2)nc(-n2ccnc2)n1	-0.0673
O=C(CSc1ncnc2c1oc1ccccc12)NCc1ccco1	-12.4

SMILES	hERG current change (%, negative = inhibition) at 10uM [%]
CC1(C)CC(NCc2ccccc2)CCO1.Cl (stereo not shown)	5.1
CC(C)(CO)CN1CCC(n2nccc2NC(=O)C2CCCC2)CC1	11.4
Cc1ccc(S(=O)(=O)N(CC(=O)Nc2cccnc2)c2cccc([N+](=O)[O-])c2)cc1	-56.6
CCOc1ccc(C(=O)Nc2c3c(nn2-c2ccccc2)CS(=O)(=O)C3)cc1	4.84
O=C(O)c1ccc2c(c1)OCCO2	3.19
CC(=O)Nc1ncc(Cc2cc(Cl)ccc2Cl)s1	-1.4
O=C(CN1CCN(C(=O)c2cccc(-n3cnnn3)c2)CC1)Nc1ccccc1Cl	-90.3
CC(Oc1ccc(F)cc1)C(=O)Nc1cc(S(=O)(=O)N2CCOCC2)ccc1N1CCN(C)CC1 (stereo not shown)	-29.9
CCOc1cc(CNCCCN2CCOCC2)cc(Br)c1OCC(=O)Nc1cccc(C(F)(F)F)c1.Cl	-70.3
O=C(CSc1nnc(-c2ccncc2)o1)N1CCCC1	-19.1
CN1CCN(/N=C/c2cccc(Cl)c2Cl)CC1.Cl	6.09
Cc1cc(C)cc(OCC(=O)Nc2ccc(N3CCN(C(=O)c4ccco4)CC3)cc2)c1	-45.8
COc1cc(NC(=O)c2cc3ccccc3o2)c(OC)cc1Br	5.55
O=C(CN(C(=O)c1ccccc1Cl)N1C(=O)C2C3C=CC(C3)C2C1=O)c1cccs1 (stereo not shown)	7.25
CCC(=O)N1CCN(c2ccccc2NC(=S)NC(=O)c2cccc([N+](=O)[O-])c2)CC1	-69.9
CCOc1cccc(OCCCCN2CCCCC2)c1	-38.1
CCOc1ccc(OCc2cccc(C(=O)N3CCCC3)c2)cc1	-11.6
CCCOc1ccc(N2C(=O)CC(NCC(=O)OCC)C2=O)cc1 (stereo not shown)	8.44
COc1cc2nc(CN(CCC(C)C)Cc3nc4cc(OC)c(OC)cc4c(=O)[nH]3)[nH]c(=O)c2cc1OC	-2.68
CCOC(=O)C1(Cc2ccc(Cl)cc2)CCN(CCCn2cccn2)CC1	-74.8
COc1cccc(NC(=O)CSc2nc3c(sc4ccccc43)c(=O)n2CCN(C)C)c1.Cl	-65.5
CCOC(=O)N1CCC(Nc2c(NCCCN(CC)Cc3ccccc3)c(=O)c2=O)CC1	6.06
